Where “and” joins values, the source holds several entries; their conditions need not be identical. Equal entries are not always repeated. Some compounds were tested as several samples or in several runs, with calls that do not always agree. Calls of active or inactive are those of the source. Rule for the calls: active = hit-call score of the fitted dose curve at least 0.9, where 1 is the maximum; inactive = score below 0.9.

Results on 38 compounds are retold here after PubChem BioAssay (EPA / NIEHS).

A short description of the assay: BSK_3C_uPAR: BioMAP Diversity Plus: 3C Assay for Urokinase-type plasminogen activator receptor (uPAR) Biomarker Activity (AID 2282998). The conditions noted are these: BioMAP 3C HUVEC, uPAR biomarker ELISA; actives raise or lower the signal. The procedure:
BSK_3C is a cell-based, multiplexed-readout assay that uses umbilical vein endothelium, a human vascular primary cell, with measurements taken at 24 hours after chemical dosing in a 96-well plate.BSK_3CAR is an assay component measured in the BSK_3C assay. It measures uPAR antibody related to regulation of gene expression using ELISA technology.Data from the assay component BSK_3CAR was analyzed into 1 assay endpoint. This assay endpoint, BSK_3CAR, was analyzed with bidirectional fitting relative to DMSO as the negative control and baseline of activity. Using a type of binding reporter, gain or loss-of-signal activity can be used to understand changes in the signaling as they relate to the gene PLAUR. Furthermore, this assay endpoint can be referred to as a primary readout, because this assay has produced multiple assay endpoints where this one serves a signaling function. To generalize the intended target to other relatable targets, this assay endpoint is annotated to the cytokine intended target family, where the subfamily is plasmogen activator.
The levels of cell surface (or secreted, indicated by the prefix "s") biomarker endpoints were measured by ELISA. Overt cytotoxicity to cells in confluent adherent cultures (all systems other than the BT system) was assessed by measuring total protein levels using sulforhodamine B (SRB) staining in parallel cultures at the time of biomarker measurements, indicated as SRB endpoints. For proliferation assays for adherent cell types, individual cell types are cultured at sub-confluence and relative cell numbers quantified by SRB staining at time points optimized for each system (48 h: 3C and CASM3C systems; 72 h: BT and HDF3CGF systems; 96 h: SAg system). SRB was performed by staining cells with 0.1% SRB after fixation with 10% TCA and reading wells at 560 nm.Viability and proliferation of PBMC (T cells) was quantified by Alamar Blue reduction for the SAg and BT systems. For PBMC viability (referred to as PBMC Cytotoxicity within the assay endpoint names), cells were plated (75,000/well in a 96-well plate) and then chemical samples added for 1 h before addition of activators, SEB and TSST-1 (20 ng/mL final concentration each). Cells were incubated for 90 h. Then, Alamar Blue (20 uL/well) (Invitrogen, Cat DAL1100) was added for 6 h, and the plates were read with a fluorescence microplate reader at 546/580 nm (excitation/emission). For PBMC proliferation, cells were plated and activated as above but incubated for only 16 h prior to addition of Alamar Blue. Plates were read after 6 h.
Background: ELISA stands for enzyme-linked immunosorbent assay.
`C=CC(=O)OCC(F)(F)C(F)(F)C(F)(F)C(F)(F)C(F)(F)C(F)(F)C(F)(F)C(F)F`: the outcome was inactive.

`C=CC(=O)OCC(F)(F)C(F)(F)C(F)(F)COC(=O)C=C`: the AC50 – broadly, the concentration at which the activity in the assay is half-maximal – was 30 µM (active) and 48.5 µM (active).

For `Cc1cnccn1`, the outcome was inactive.

On to `OCC(O)CC(F)(F)C(F)(F)C(F)(F)C(F)(F)F` (stereo not given), for which the result was inactive.

For `O=C=Nc1cccc2c(N=C=O)cccc12`, the outcome was inactive.

Consider `CCOC(=O)CC(=O)C(F)(F)C(F)(F)F`, for which the result was inactive.

With `CN(C(=O)C(F)(F)C(F)(F)C(F)(F)F)[Si](C)(C)C`, the result was inactive.

As for `CC(C)CCCC(C)CCO` (stereo not given), the AC50 was 26.7 µM (active).

`OCCCC(F)(F)C(F)(F)C(F)(F)C(F)(F)C(F)(F)C(F)(F)C(F)(F)C(F)(F)F`: the AC50 was 19.6 µM (active) and 42.2 µM (active).

With `CO[Si](C)(CCC(F)(F)C(F)(F)C(F)(F)C(F)(F)C(F)(F)C(F)(F)F)OC`, the result was inactive.

`FC(F)(F)C(F)(F)C(F)(F)C(F)(F)C(F)(F)C(F)(F)CC[Si](Cl)(Cl)Cl`: the result was inactive.

Take `OCC(F)(F)C(F)(F)C(F)(F)CO`: the result was inactive.

As for `Nc1cc([N+](=O)[O-])cc(Cl)c1O`, the outcome was inactive.

`Cc1cc(C)c(O)c(C(C)(C)C)c1`: the AC50 is 29.2 µM (active).

Consider `CNS(=O)(=O)C(F)(F)C(F)(F)C(F)(F)C(F)(F)C(F)(F)C(F)(F)C(F)(F)C(F)(F)F`, for which the result was inactive.

Turning to `NS(=O)(=O)C(F)(F)C(F)(F)C(F)(F)C(F)(F)C(F)(F)C(F)(F)F`, the AC50 was 19.6 µM (active) and the result was inactive.

Consider `CCOC(C=C(C)CCC=C(C)C)OCC`, for which the AC50 is 31.3 µM (active).

With `NC(=O)C(F)(F)C(F)(F)C(F)(F)C(F)(F)C(F)(F)C(F)(F)C(F)(F)F`, the outcome was inactive.

As to `NC(=O)C(F)(F)C(F)(F)C(F)(F)F`, the result was inactive.

Take `O=C(O)CCC(F)(F)C(F)(F)C(F)(F)C(F)(F)C(F)(F)C(F)(F)C(F)(F)F`: the outcome was inactive.

With `NCC(F)(F)C(F)(F)C(F)(F)C(F)(F)C(F)(F)C(F)(F)F`, the result was inactive.

Turning to `CCN=C1C=CC(=C(c2ccc(N(CC)CC)cc2)c2ccc(N(CC)CC)cc2)c2ccccc21`, the half-maximal activity concentration (AC50) was 3.95 µM (active) and 1.39 µM (active).

On to `OCC(F)(F)C(F)(F)C(F)(F)C(F)(F)C(F)(F)C(F)(F)CO`, for which the result was inactive.

Regarding `Cc1cc(O)c(C(C)(C)C)cc1C(C)(C)C`, the AC50 is 3.82 µM (active).

Turning to `O=S(=O)(OCC(F)(F)F)C(F)(F)C(F)(F)C(F)(F)C(F)(F)F`, the outcome was inactive and the AC50 is 38.5 µM (active).

Take `CCN(CC)c1ccc(N=Nc2ccccc2)cc1`: the AC50 is 20 µM (active).

Regarding `O=C(O)CCC(F)(F)C(F)(F)C(F)(F)F`, the result was inactive.

On to `Cc1ccc(O)c(-n2nc3ccccc3n2)c1`, for which the outcome was inactive.

As for `NCC(F)(F)C(F)(F)C(F)(F)C(F)(F)C(F)(F)C(F)(F)C(F)(F)C(F)(F)F`, the result was inactive.

On to `C=C(C)C(=O)OCC(F)(F)C(F)(F)C(F)(F)C(F)F`, for which the result was inactive.

Regarding `FC(F)(F)C(F)(F)C(F)(F)C(F)(F)C(F)(F)C(F)(F)C(F)(F)CCI`, the result was inactive.

For `NC(=O)C(F)(F)C(F)(F)C(F)(F)C(F)F`, the outcome was inactive.

In the case of `C[C@]12CC[C@H]3C(=CCc4cc(O)ccc43)[C@@H]1CCC2=O`, the result was inactive.

As to `COC(F)(C(F)F)C(F)(F)F` (stereo not given), the result was inactive.

With `O=S(=O)(Cl)C(F)(F)C(F)(F)C(F)(F)C(F)(F)C(F)(F)C(F)(F)C(F)(F)C(F)(F)F`, the half-maximal activity concentration (AC50) was 45.8 µM (active) and 47.4 µM (active).

On to `FC(F)(F)C(F)(F)C(F)(F)CC1CO1` (stereo not given), for which the outcome was inactive.

With `O=C1C=CC(=O)N1c1ccc(Cc2ccc(N3C(=O)C=CC3=O)cc2)cc1`, the AC50 was 5.81 µM (active).

Turning to `NC(=O)C(F)(F)C(F)(F)C(F)(F)C(F)(F)C(N)=O`, the result was inactive.
